# About 3,200 (25%) of roughly 13,000 compounds showed an effect of 50% or more. The list shows a part of the results.
# System: P. falciparum stage V gametocytes
# Set-up: BacTiter-Glo ATP luminescence viability of purified stage V gametocytes in 384-well plates, per cent inhibition versus DMSO
# Details: 48 h, 5 µM; inhibitor
row,Structure (SMILES),% Inhibition [%]
1,O=c1cc(NCCCNCc2ccc(Cl)c(Cl)c2)[nH]c2ccc(Oc3ccccc3)cc12 [TCMDC-139409],3.988
2,Cc1ccc(C)c(NC(=O)Nc2ccc(C)c(-c3ccc(C(=O)Nc4ccncc4)cc3)c2)c1 [TCMDC-133703],-9.34
3,Clc1ccc(-c2cnc3ccc(NCCc4cccnc4)nn23)cc1 [TCMDC-136680],-25.41
4,c1cc(CNCC2CCN(CC3CCCCC3)CC2)cc(-n2ccnc2)c1 [TCMDC-141675],21.38
5,O=C(Nc1cccc(C(F)(F)F)c1)NC1CCN(c2ccnc3ccccc23)C1 (stereo not drawn) [TCMDC-133579],-23.57
6,O=S(=O)(Nc1cccc(CCN2CCCCC2CCN2CCCC2)c1)c1ccc(-c2ccccc2)cc1 (centres unmarked) [TCMDC-134093],39.18
7,Nc1ccc2[nH]cc(C3CCN(CC4CCN(C(=O)/C=C/c5ccc(Cl)c(Cl)c5)CC4)CC3)c2n1 [TCMDC-140061],100.1
8,Cc1[nH]nc2ccc(-c3cc(OC[C@@H](N)Cc4ccccc4)cnc3-c3cc4ccccc4s3)cc12 [TCMDC-136352],16.97
9,O=C(Nc1cncc(NC(=O)c2ccc(Cl)c(Cl)c2)c1)c1ccc(Cl)c(Cl)c1 [TCMDC-134576],-22.28
10,CCC(C)CNC(=O)CN1CN(c2ccccc2)C2(CCN(C(=O)c3ccc(Br)cc3)CC2)C1=O (stereo not drawn) [TCMDC-125167],-9.167
11,CC(C)(C)c1ccc(CN2CCC(CNC(=O)c3cc(-c4ccccc4Cl)cs3)C2)cc1 (centres unmarked) [TCMDC-134445],95.91
12,COc1ccc(-c2nc3c(N)nc(N)nc3nc2C(C)C)cc1 [TCMDC-132109],-10.94
13,CCCCCC(C)N=C(Nc1ccc(C#N)cc1O)Nc1cccc(Cl)c1Cl (centres unmarked) [TCMDC-140222],-21.37
14,CCCCOc1ccc(/C=C/c2ccc(-c3c(C)[nH]c(C)c(Cl)c3=O)s2)cc1 [TCMDC-136086],60.63
15,COc1cccc(Nc2c(C(N)=O)cnc3ccc(-c4ccc([S+](C)[O-])cc4)cc23)c1 (centres unmarked) [TCMDC-135184],93.94
16,CCN1CCN(c2cc(C)c3cc(NC(=O)c4ccc(N(CC)CC)cc4)ccc3n2)CC1 [TCMDC-125574],18.21
17,NC1CCN(c2nc(NCCCc3ccc(O)cc3)nc(NCc3cccc4ccccc34)n2)CC1 [TCMDC-133393],0.2406
18,O=C(/C=C/c1ccc(Cl)c(Cl)c1)NC1CCC(CN2CCC(c3nc4ccccc4s3)CC2)CC1 (centres unmarked) [TCMDC-140215],29.32
19,CC1CN(c2ccc3[nH]cc(Sc4ccc(-c5cccs5)cc4)c3c2)CC(C)N1 (centres unmarked) [TCMDC-136644],-55.49
20,Cc1[nH]c2ccc(NS(C)(=O)=O)cc2c1C1CCN(CCC2CCN(C(=O)/C=C/c3ccc(Cl)c(Cl)c3)CC2)CC1 [TCMDC-140126],-29.87
21,CN(C)CCOc1cc(NC(=O)Nc2ccc(-c3ccncc3)c(C(F)(F)F)c2)ccc1Cl [TCMDC-139224],-31.22
22,C=C[C@H]1CN2CC[C@@H]1C[C@H]2[C@H](O)c1cc(-c2ccc(F)cc2)nc2ccc(OC)cc12 [TCMDC-141374],31.93
23,O=C1NC(=S)N/C1=C/C=C/c1ccc([N+](=O)[O-])o1 [TCMDC-125757],95.66

row,Structure (SMILES),% Inhibition [%]
1,CN(C)c1ccc(CN2CCC(NC(=O)c3ccc(-c4cccc(Cl)c4)s3)CC2)cc1 [TCMDC-134329],-64.24
2,Cc1ccc(NC(=O)c2cc([N+](=O)[O-])ccc2NCc2cccnc2)cc1Cl [TCMDC-124571],7.674
3,CC(C)(C)c1ccc2nc(-c3ccc(C(=O)NCCCc4ccccc4)cc3)[nH]c2c1 [TCMDC-140453],68.75
4,COc1cc(Nc2ccnc3cc(-c4nccs4)ccc23)ccc1OCCCc1nc2ccccc2[nH]1 [TCMDC-138339],-6.497
5,Nc1c(Cl)cc(C(O)CNCCCCCCOCCc2ccc(CO)s2)cc1Cl (centres unmarked) [TCMDC-132092],55.37
6,NC1CCN(Cc2cccc(-c3csc(-c4nc5ccccc5[nH]4)c3)c2)C1 (centres unmarked) [TCMDC-133876],10.66
7,CN(CCc1ccccn1)Cc1ccc(-c2ccc(-c3nc4ccccc4[nH]3)s2)cc1 [TCMDC-136766],58.81
8,Cc1nc2ccc3ccc(CN(C)c4ccc(C(=O)N[C@@H](CCC(=O)O)C(=O)O)cc4)cc3c2c(=O)[nH]1 [TCMDC-138089],24.11
9,CC(Cc1ccc(NS(=O)(=O)c2ccc(CC(C)NCCc3cccc(Cl)c3)cc2)cc1)NCCc1cccc(Cl)c1 (centres unmarked) [TCMDC-139797],48.75
10,Cc1cnc(C(=O)Nc2cccc(-c3cccc(-c4nc5c(C)cccc5[nH]4)c3)c2)cn1 [TCMDC-137030],-21.98
11,Cc1ccc(NC(=O)c2ccc3nccnc3c2)cc1OC1CCN(Cc2ccc(F)cc2)CC1 [TCMDC-133748],-13.13
12,Cc1cccc2[nH]c(-c3cccc(-c4ccc(NC(=O)Nc5ccc(Cl)cc5)cc4)c3)nc12 [TCMDC-133177],12.12
13,CC(C)CNCc1cccc(-c2ccc(CN(CCCN3CCN(C)CC3)C(=O)/C=C/c3ccccc3)cc2)c1 [TCMDC-140545],109.3
14,Cc1cc(C2CCN(CCCCNC(=O)c3ccc(NC(=O)c4ccc(Cl)cc4)cc3)CC2)c(C)cc1OCc1cccnc1 [TCMDC-138318],-16.74
15,Cc1cccc2nc(-c3cccc(-c4cccc(CNCC5CCCO5)c4)c3)[nH]c12.O=C(O)C(F)(F)F (centres unmarked) [TCMDC-133104],76.66
16,Cc1ccc(N)cc1-c1nc(NC2CC(C)(C)NC(C)(C)C2)nc2c1ccc(=O)n2-c1c(F)cccc1F [TCMDC-135790],57.86
17,O=C(O)C(F)(F)F.OC1CCCN(Cc2cccc(-c3ccc(-c4nc5cc(F)ccc5[nH]4)cc3)c2)C1 (centres unmarked) [TCMDC-133820],3.122
18,Nc1nc(N)c2c(Oc3cccc(Cl)c3)cccc2n1 [TCMDC-137741],-2.704
19,S=C(NCCCCCN1CCC(c2c[nH]c3ccccc23)CC1)Nc1cccc(I)c1 [TCMDC-139203],89.1
20,CSc1cccc(NC(=O)Nc2ccc(I)c(OCCN(C)C)c2)c1 [TCMDC-139123],6.817
21,CN(C)CCN(Cc1ccc(-c2ccc(CNCCc3ccccc3)cc2)nc1)C(=O)CCC1CCCC1 [TCMDC-141402],63.7
22,c1ccc2c(CNCCCCCCNCc3c(OCC4CC4)ccc4ccccc34)c(OCC3CC3)ccc2c1 [TCMDC-137839],118.2
23,CS(=O)(=O)CCNCc1cccc(-c2ccc3c(Nc4cc(O)c(Cl)cc4F)ccnc3c2)c1 [TCMDC-138435],-21.48

row,Structure (SMILES),% Inhibition [%]
1,O=C(NCc1ccc(F)cc1)c1cc(Br)cc(N2CCN(c3ccncc3)CC2)c1 [TCMDC-135150],12
2,CC1(C)N=C(N)NC(NOCc2ccc(Cl)c(Cl)c2)=N1 [TCMDC-131606],-8.519
3,CCNc1cc(C(=O)N[C@@H](Cc2ccccc2)[C@H](O)CN[C@@H]2CCc3ccccc32)cc(N2CCCCS2(=O)=O)c1 [TCMDC-134706],14.74
4,N#Cc1cnc(Nc2ccc(Oc3ccccc3)cc2)nc1Nc1cccc(S(N)(=O)=O)c1 [TCMDC-138613],-50.28
5,CC(C)CNCc1cccc(-c2cccc(CN(CCN(C)C)C(=O)Nc3ccccc3)c2)c1 [TCMDC-140592],108.6
6,O=C(O)C(F)(F)F.c1ccc(-c2ccc(CNCc3ccc(-c4cccc(-c5nc6ccccc6[nH]5)c4)cc3)s2)nc1 [TCMDC-132571],17.42
7,COc1ccc(-c2cnc3ccc(N4CCCC4)nn23)cc1OC.O=CO [TCMDC-134177],42.14
8,Cc1[nH]c2ccccc2c(=O)c1-c1ccc(Cl)cc1 [TCMDC-137172],25.44
9,O=C(NCc1cccc(Br)c1)c1ccc(CNC2CCN(Cc3ccccc3)CC2)cc1 [TCMDC-140788],24.75
10,COc1ccc2nccc(N3CCC(CCNCc4ccc5c(n4)NC(=O)CO5)CC3)c2c1.Cl [TCMDC-141904],-28.1
11,COc1cc(Nc2nc(N)n(C(=O)c3ccc4c(c3)OCO4)n2)cc(OC)c1OC [TCMDC-136737],-65.07
12,Oc1cccc(-c2nc(-c3cccc(I)c3)c(-c3ccc(-c4nc(-c5cccc(O)c5)[nH]c4-c4cccc(I)c4)cc3)[nH]2)c1 [TCMDC-125665],42.71
13,CN1CCOc2ccc(Nc3nnc(-c4cccc(-c5cccnc5)c4)o3)cc2C1 [TCMDC-134278],-13.91
14,Cc1ccc2ncc(Cl)c(CCN3CCC(NCc4ccc5c(n4)NC(=O)CS5)CC3)c2n1 [TCMDC-141963],7.636
15,CCOC(=O)c1ccc(NC(=O)NC2CCN(CCCCCNC(=O)/C=C/c3ccc(Cl)c(Cl)c3)C2)cc1 (centres unmarked) [TCMDC-139526],12.95
16,CCCN(CC1CC1)c1nc(C)nc2c(-c3ccccc3)cc(C)cc12 [TCMDC-138123],91.17
17,CC[C@H]1CN2CC[C@H]1C[C@H]2[C@H](O)c1cc(-c2cccc(C)c2)nc2ccc(OC)cc12 [TCMDC-141191],44.26
18,CC(C)c1ccc(NC(=O)N2CCc3ccc(OCCN(C(C)C)C(C)C)cc32)c(Br)c1 [TCMDC-140252],63.96
19,CCOC(=O)c1ccc(NC(=O)Nc2cccc(-c3cccc(-c4nc5c(C)cccc5[nH]4)c3)c2)cc1 [TCMDC-133264],-4.791
20,O=C(/C=C/c1ccc(Cl)c(Cl)c1)NCCCCCN1CCC(CCCNC(=O)Nc2ccc(C(F)(F)F)cc2)CC1 [TCMDC-139514],102.3
21,NC(=O)c1cc2nc(NC3CCC3)nc(Nc3cccc4[nH]ncc34)c2[nH]1 [TCMDC-137005],21.61
22,COc1cc(NC(=O)c2cc3c(C)nn(-c4cccc(C(F)(F)F)c4)c3s2)cc(OC)c1OC [TCMDC-123615],-65.38
